The results in this text go back to PubChem BioAssay AID1220 (Sanford-Burnham Center for Chemical Genomics, 2008).

SMILES strings stand for the structures. Out of some 190,000 compounds screened, about 1,300 (0.68%) were called active. Cut-off read from the data, not from the text of the source: active = inhibition above about 50%; inactive = the rest. Many of the other results were omitted from the sample, so actives are more common in it than they were.

This assay deals with Mannose-6-phosphate isomerase (Homo sapiens) (UniProt P34949). The assay can be described thus: human PMI inhibitors, high substrate, primary screen, biochemical, fluorescence intensity, high mannose 6-phosphate (AID 1220). To be noted: recombinant PMI enzyme, coupled fluorescence intensity; at 20 µM; hits give high values.
Chain of Mannose-6-phosphate isomerase (Homo sapiens) (P34949 whole entry, looked up): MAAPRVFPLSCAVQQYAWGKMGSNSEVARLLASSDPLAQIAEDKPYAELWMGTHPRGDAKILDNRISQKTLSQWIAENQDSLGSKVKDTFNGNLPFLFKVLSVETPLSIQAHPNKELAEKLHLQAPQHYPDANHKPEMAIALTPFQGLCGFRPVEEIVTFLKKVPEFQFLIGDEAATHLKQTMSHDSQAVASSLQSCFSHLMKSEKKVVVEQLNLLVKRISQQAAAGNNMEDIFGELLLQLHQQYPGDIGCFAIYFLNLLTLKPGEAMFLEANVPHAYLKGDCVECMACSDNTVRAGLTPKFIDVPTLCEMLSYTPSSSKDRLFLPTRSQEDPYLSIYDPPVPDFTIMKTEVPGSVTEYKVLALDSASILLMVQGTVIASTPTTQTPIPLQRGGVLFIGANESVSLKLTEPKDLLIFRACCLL
Turning to `Cc1cc(C)c2c3c(sc2n1)C(c1cccc(F)c1)C(C#N)=C(N)O3` (stereo not drawn), the inhibition is -7% (inactive).
In the case of `CCCCC(=O)NC1(C(F)(F)F)C(=O)N(Cc2ccco2)C(C)=C1C(=O)OC` (stereo not drawn), the inhibition was 2.6% (inactive).
With `Cc1c(NC(=O)COc2cccc3c2OC(C)(C)C3)c(=O)n(-c2ccccc2)n1C`, the inhibition is -6.1% (inactive).
Take `C/C(=N\NC(=O)C(=O)Nc1ccc(C)cc1)c1ccncc1`: the inhibition was -7.3% (inactive).
Regarding `CCOC(=O)c1ccccc1N=N/C(C(C)=O)=C(/C)O`, the inhibition was 3.4% (inactive).
Then `C=CCn1c(Cc2ccc(OC)cc2)nnc1SCC(=O)NCCc1ccccc1`, with -0.7% (inactive); and `CCSC1=NCCN1S(=O)(=O)c1ccccc1`, with 7.2% (inactive); and `CN(C)c1ccc(NC(=O)Nc2cccc3ccccc23)cc1`, with 25.8% (inactive).
`Cn1c2ccccc2c(=O)n2c(=O)c3ccccc3cc12`: the inhibition was 54.4% (active).
Consider `O=C1CC(C(=O)N(c2ccccc2)C(C(=O)NC2CCCC2)c2ccncc2)CS1` (stereo not drawn), for which the inhibition is 0.6% (inactive).
As for `CN(C)Cc1c(O)ccc2c3c(c(=O)oc12)CCCCC3`, the inhibition is -2.7% (inactive).
In the case of `CC1(C)CC(=O)C(C2c3ccccc3Oc3ccccc32)C(=O)C1`, the inhibition was 52.9% (active).
In the case of `Cc1ccc(S(=O)(=O)NCC(=O)NCC(=O)OCC(=O)N2CC(=O)Nc3ccccc32)cc1C`, the inhibition is 13.9% (inactive).
As for `CCOC(=O)c1c(C)[nH]c2c1-c1ccccc1C(=O)C2=O`, the inhibition is 62.9% (active).
For `Cc1ccc(SCCC(=O)NCCSCc2ccccc2C)cc1`, the inhibition was 8.3% (inactive).
On to `CCOc1ccc(C(C)=O)cc1CSc1nnc(-c2cccs2)n1CC1CCCO1` (stereo not drawn), for which the inhibition is 10.7% (inactive).
As to `Cc1cccc(OCCOc2ccccc2C=C(C#N)C#N)c1`, the inhibition is 11% (inactive).
With `CCOC(=O)C1CCN(C(=O)CSc2nccc(C)n2)CC1`, the inhibition was -8.5% (inactive).
In the case of `COC(=O)N/N=C/c1cn(Cc2ccccc2Cl)c2ccccc12`, the inhibition was 16.8% (inactive).
Consider `CCN(CC)C(=O)C1=C(C)Nc2nnnn2C1c1cccnc1` (stereo not drawn), for which the inhibition is 6.1% (inactive).
The figure for `CCCCN1C(=O)C(O)=C(C(C)=O)C1c1ccccc1` (stereo not drawn) is -7.7% (inactive); for `Cc1cccc(-c2nc(CS(=O)CC(=O)N3CCCCC3)c(C)o2)c1` (stereo not drawn) it is 5.1% (inactive).
As to `CC12CN3CC(C)(CN(C1)C3c1c[nH]c3ccccc13)C2=O` (stereo not drawn), the inhibition is 3.5% (inactive).
Then `O=c1oc(-c2cccs2)nc2ccc(Br)cc12`, with -3% (inactive); and `CN1CCN(CC(=O)Nc2ccccc2[N+](=O)[O-])CC1`, with -2.9% (inactive); and `CCCCn1c(NC(C)=O)c(C#N)c2nc3ccccc3nc21`, with 57% (active).
For `CN(C)c1nc(Oc2ccc(=O)[nH]n2)nc(N2CCCCC2)n1`, the inhibition is -0.1% (inactive).
With `COC(=O)C1=C2SC(C)C(=O)N2C(N)=C(C#N)C1c1ccc(OC)c(OC)c1` (stereo not drawn), the inhibition is 51.3% (active).
On to `Cc1nc2ccc(NC(=O)/C=C/C(=O)O)cc2nc1C`, for which the inhibition is 42.9% (inactive).
For the molecule `O=c1c2ccccc2nc(-c2cccs2)n1-c1cccc2ccccc12`, the inhibition was -3.7% (inactive).
Then `O=C(Oc1cccc2cccnc12)c1ccc(N2C(=O)C3C4CCC(C4)C3C2=O)cc1` (stereo not drawn), with 50.5% (active); and `COc1cc2c(cc1OC)CN(C1CC(=O)N(c3c(C)cccc3C)C1=O)CC2` (stereo not drawn), with 2.1% (inactive).
For the molecule `Oc1ccc(CN2CCN(c3ccccc3)CC2)c2cccnc12`, the inhibition was 50.5% (active).
For the molecule `CCOc1cc(NC(=S)NCC2CCCO2)c(OCC)cc1NC(=O)CC` (stereo not drawn), the inhibition was 6.9% (inactive).
On to `COc1ccccc1-n1c(=O)c(C#N)c(-c2ccc([N+](=O)[O-])cc2)c2cc(C(=O)c3cc(F)ccc3O)cnc21`, for which the inhibition was 14.2% (inactive).
`O=C(C/C=N/OCc1ccc(Cl)cc1)c1cnc(-c2ccccc2)s1`: the inhibition was 13.5% (inactive).
With `O=C(Nc1cccc(S(=O)(=O)Nc2ccccc2F)c1)c1ccc2ccccc2n1`, the inhibition is 44.1% (inactive).
As to `COC(=O)c1ccccc1NC(=O)c1ccc(-c2cccc(Cl)c2)o1`, the inhibition was 6.9% (inactive).
Turning to `O=c1c2ccccc2sn1-c1cc(S(=O)(=O)N2CCOCC2)ccc1N1CCCC1`, the inhibition is 77.3% (active).
For the molecule `O=C1NC(CCc2ccccc2)C(=O)N1Cc1ccc(Br)cc1` (stereo not drawn), the inhibition is 10.5% (inactive).
`Cc1oc2c(c1C(=O)N1CCC(C)CC1)C(=O)c1ccccc1C2=O`: the inhibition is 54.7% (active).
With `CC(=O)Nc1nc(C(=O)O)cs1`, the inhibition was 6.8% (inactive).
For `O=S(=O)(c1ccccc1)N1CCN=C1SCc1ccccc1`, the inhibition is -2.3% (inactive).
Take `OCc1nc2ccccc2n1CCCOc1ccccc1`: the inhibition was -6.4% (inactive).
Then `COC(=O)c1nc2cc3c(cc2c(C)c1C(=O)OC)OCO3`, with -5.6% (inactive).
As for `Cc1ccc(-c2cnc(-c3ccncc3)o2)cc1`, the inhibition was -3.1% (inactive).
With `c1ccc(CCNc2ccnc3cc4ccccc4cc23)cc1`, the inhibition is 63.5% (active).
As to `CCOC(=O)C(Cc1c(F)cccc1Cl)c1ccnc2nc(N)nn12` (stereo not drawn), the inhibition was 64.8% (active).
The figure for `Cc1ccc(-n2nc(C)c(/C=N/NC(=O)c3cccnc3)c2Cl)cc1` is 15.6% (inactive); for `OCCCNC(=S)Nc1ccc2nccnc2c1` it is 53.9% (active).
For the molecule `COC(=O)c1ccccc1NC(=O)N[C@@H](C)C(=O)OC`, the inhibition is -13.4% (inactive).
Then `Cc1cccc(C)c1-n1cccc1/C=C1\SC(=S)N(c2cccc(C(=O)O)c2)C1=O`, with 3% (inactive); and `Cc1cccc(N=Cc2cc(Br)cc(Cl)c2O)c1`, with 57.8% (active); and `N#Cc1ccsc1NC(=O)CN1CCN(c2ccc(O)cc2)CC1`, with 54.7% (active).
For the molecule `CC1(C)Oc2ccc(C(=O)N3CCCC3)cc2N(CC(=O)NCc2ccccc2)C1=O`, the inhibition is -8.2% (inactive).
As for `N/C(=N\OS(=O)(=O)c1ccccc1)c1ccccn1`, the inhibition was -4.5% (inactive).
Then `FC(F)Oc1ccc(/C=N/c2c(-c3ccc(OC(F)F)cc3)nc3n2CCS3)cc1`, with 1.9% (inactive); and `O=C1/C(=C\c2cccs2)SC(=S)N1C1CCS(=O)(=O)C1` (stereo not drawn), with 12% (inactive).
On to `COc1ccc(S(=O)(=O)N2CCc3ccccc32)cc1NC(C)=O`, for which the inhibition is 1.8% (inactive).
Regarding `CC[n+]1ccc(C)c2cc(P(=O)(c3ccccc3)c3ccccc3)ccc21`, the inhibition is 18.4% (inactive).
The figure for `CCN(CC)c1ccc(/C=N/NC(=O)OC)c(O)c1` is 27.7% (inactive); for `Cc1cccc(C(=O)NC(NCCc2ccccc2)C(Cl)(Cl)Cl)c1` (stereo not drawn) it is 1.5% (inactive); for `Cc1nnc(SCc2nnc(-c3cccs3)o2)n1Cc1ccccc1` it is -7.3% (inactive).
On to `Cc1cc(N2CCN(C)CC2)nc2ccc(NC(=S)N3CCOCC3)cc12`, for which the inhibition is 23.9% (inactive).
Regarding `N#Cc1cc(Cl)c(N2CCOCC2)cc1C#N`, the inhibition was -7.2% (inactive).
Turning to `CCc1nc2c(sc3nc4c(cc32)COC(C)(C)C4)c(=O)n1CCN(CC)CC`, the inhibition is 3.8% (inactive).
Regarding `O=C(NCc1cccnc1)Nc1cccc(F)c1`, the inhibition is -2.6% (inactive).
The figure for `Cn1nc(-c2ccc(Cl)cc2)nc2c(=O)n(C)c(=O)nc1-2` is 10.6% (inactive); for `CCOC(=O)c1c(NC(=O)CSc2nnc(CNC(=O)c3ccco3)n2C)sc2c1CCC2` it is 4.5% (inactive); for `CCCOC(=O)c1ccc(Oc2c(-c3ccc(O)cc3O)n[nH]c2C)cc1` it is 5.2% (inactive).
Consider `C/C(CCc1ccco1)=N/NC(=O)CCC(=O)Nc1ccc(Br)cc1`, for which the inhibition is 7.1% (inactive).
On to `C#CCOCCOCCOCCNc1nc(N2CCN(C(=O)[C@H](CCC(=O)O)n3cc(C(N)Cc4ccc(O)cc4)nn3)CC2)nc(N2CCN(C(=O)[C@H](CCC(=O)O)n3cc(C(N)[C@H](C)CC)nn3)CC2)n1` (stereo partly drawn), for which the inhibition is -33.1% (inactive).
Take `CCOCCCNc1ncc2c(n1)CC(c1ccc(C)cc1)CC2=O` (stereo not drawn): the inhibition was 9.4% (inactive).
With `CCOc1cc(N2CCOCC2)c(OCC)cc1NC(=O)c1ccc(NC(C)=O)cc1`, the inhibition was 26.1% (inactive).
The figure for `CCc1c(C(C)S(=O)(=O)c2ccc(C)cc2)[nH]c(=O)n1-c1ccc(C)cc1` (stereo not drawn) is -35.3% (inactive); for `Nc1nnc(N2CCc3ccccc32)s1` it is 6.2% (inactive); for `CCOc1cc(NC(=S)Nc2ccccc2)c(OCC)cc1NC(=O)c1ccccc1` it is 7.3% (inactive).
Then `Cc1nc2ccc(NC(=O)NCCO)cc2s1`, with 3.3% (inactive); and `COc1ccccc1NC1=C(NC(C)=O)C(=O)c2ccccc2C1=O`, with 60.1% (active).
With `CCCCN(C)C(=O)c1cc2cc3cc(OC)ccc3nc2o1`, the inhibition is 16.4% (inactive).
With `O=C(CCn1c(=O)sc2ccccc21)NCc1cccs1`, the inhibition was -0.4% (inactive).
The figure for `CCOC(=O)c1cccc(NC(=O)CN(c2ccc(OC)cc2)S(=O)(=O)c2c(C)noc2C)c1` is 19.2% (inactive).
In the case of `O=C(Cc1ccc(Cl)cc1)Nc1cccc(S(=O)(=O)Nc2ccccc2F)c1`, the inhibition was 10.4% (inactive).
Turning to `C/C(=N\N=C\c1ccc(N(C)C)cc1)c1cccc([N+](=O)[O-])c1`, the inhibition was -128% (inactive).
Take `CCOC(=O)c1c(-c2ccccc2)csc1NC(=S)NC`: the inhibition was 14.4% (inactive).
The figure for `COc1ccc(N=Cc2cccc(C)c2O)cc1Cl` is 7.9% (inactive).
Consider `COc1cccc(=O)c2c(C)n(-c3cc(C)cc(C)c3)c(C)c12`, for which the inhibition is 29.9% (inactive).
Regarding `COc1ccc(-c2cn(-c3cccc(C)c3)c(=O)[nH]2)cc1OC`, the inhibition is -94.8% (inactive).
`COC(=O)Cc1sc(-c2ccccn2)nc1-c1ccccc1`: the inhibition was 21.2% (inactive).
On to `Cc1ccc(Sc2cnc(N)nc2C)cc1`, for which the inhibition is 3.4% (inactive).
As to `O=c1c(Cl)c(N/N=C/c2ccc(Br)cc2)cnn1-c1ccccc1`, the inhibition is 4.9% (inactive).
`COc1cc(/C=N/NC(=O)CC2(C)OCCCO2)ccc1OCc1ccc(Cl)cc1Cl`: the inhibition is 51.1% (active).
For `N#Cc1c(N)n(CCNC(=O)c2ccc(Cl)cc2)c2nc3ccccc3nc12`, the inhibition was 16.9% (inactive).
Turning to `CCC(=O)Nc1cccc2cccnc12`, the inhibition is 1.3% (inactive).
Turning to `CN(C)c1ccc(N=Cc2nc(-c3ccccc3)oc2O)cc1`, the inhibition was 31% (inactive).
Consider `CCOC(=O)Cn1c(=O)oc2cc(S(=O)(=O)Nc3ccc(N(CC)CC)cc3C)ccc21`, for which the inhibition was 51.2% (active).
As for `COC(=O)c1ccc(NC(=O)C2CCCN2S(=O)(=O)c2ccc(C)cc2)cc1` (stereo not drawn), the inhibition was 2.7% (inactive).
`Cc1c(C(=O)OCC(=O)Nc2ccc3c(c2)OCO3)cccc1[N+](=O)[O-]`: the inhibition was 16.9% (inactive).
